The record followed here is PubChem BioAssay (NCATS).

The structures appear in SMILES notation. Values without a mark were called inactive. Records with an inconclusive call do not appear. Active and inactive are the calls of the source. Unless noted, calls follow the shape of the dose curve; as a rule, active = well fitted curve in either direction with a large enough effect (not every such curve was filed as active); inconclusive = small, poorly fitted or top-dose-only effect, or another doubt; inactive = flat fitted curve, though single readings scatter.

Assay [1] addresses Lysosomal acid glucosylceramidase (Homo sapiens) (UniProt P04062). Put plainly: Glucocerebrosidase-p2 (AID 348; in the data active = potency below about 10 µM; also: potency is read from the fitted curve at half-maximal effect). Conditions: purified GBA, blue fluorogenic substrate, 40 min. A digest of the protocol:
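Normal human glucocerebrosidase (0.2 nM) with blue fluorogenic substrate (80 uM final) in citrate/phosphate pH 5.9 with 10mM sodium taurocholate, 0.01% tween-20; 40 min RT, NaOH/glycine stop; fluorescence Ex 365/Em 440; AC50 from a titration from 0.6 nM upwards.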

Assay [2] is described as follows: AP1 Signaling Pathway (AID 357).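 Also: ME-180 reporter cells stimulated with EGF at its EC50 level; % is scaled to controls: 0 for no effect and ±100 for the full control effect.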 Particulars: ME-180 AP-1-bla reporter, EGF-induced, beta-lactamase ratio, 5 h; at 7.69 µM (top of the series) unless noted. A digest of the protocol:
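Beta-lactamase reporter under AP-1 response element, ME-180 background. Stimulus: EC50 EGF. Compound exposure 5 h, 37 °C. Detection: CCF4, 2.5 h RT, 460/530 nm. Values: AC50 from titration.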

Assay [3] in a line: NFAT Signaling Pathway (AID 444).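 Also: carbachol stimulus at about its EC50 of 1 µM final; % is scaled to controls: 0 for no effect and ±100 for the full control effect.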 Particulars: Jurkat NFAT-bla M1, carbachol, beta-lactamase ratio, 5 h; at 7.69 µM (top of the series) unless noted. A digest of the protocol:
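Jurkat cells carrying an NFAT-driven β-lactamase reporter and co-transfected muscarinic M1 receptor were treated with compound plus carbachol (1 uM final, an EC50 level) for 5 h at 37 °C. CCF4 loading followed for 1 h at RT; 460/530 nm ratio gave %activity.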

A short description of assay [4]: Stat Signaling Pathway (AID 446).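 Also: ME-180 cervical cancer cells given 40 pM IL-6 alongside compound; SIE-controlled beta-lactamase reporter measured as 460/530 nm FRET emission ratio; % is scaled to controls: 0 for no effect and ±100 for the full control effect.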 Particulars: ME-180 SIE beta-lactamase reporter, IL-6 stimulated, 5 h; at 7.69 µM (top of the series) unless noted. Put shortly: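 Emission at 460 and 530 nm (excitation 405 nm) reports SIE-controlled beta-lactamase in ME-180 cells. Cells received compound with 40 pM IL-6 for 5 hrs at 37 C; data scaled between 300 pM IL-6 and 125 nM JAK-inhibitor controls.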

The target in assay [5] is Glucocorticoid receptor (Homo sapiens) (UniProt P04150). The experiment in a line: GR-GFP Redistribution (AID 450;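 active = compounds whose dose series gives a full or clear partial fitted curve of increased nuclear translocation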; also: potency is read from the fitted curve at half-maximal effect). Conditions: U2OS GR-GFP nuclear translocation, laser cytometry, 2 h.
Sequence of Glucocorticoid receptor (Homo sapiens) (P04150 whole entry, looked up): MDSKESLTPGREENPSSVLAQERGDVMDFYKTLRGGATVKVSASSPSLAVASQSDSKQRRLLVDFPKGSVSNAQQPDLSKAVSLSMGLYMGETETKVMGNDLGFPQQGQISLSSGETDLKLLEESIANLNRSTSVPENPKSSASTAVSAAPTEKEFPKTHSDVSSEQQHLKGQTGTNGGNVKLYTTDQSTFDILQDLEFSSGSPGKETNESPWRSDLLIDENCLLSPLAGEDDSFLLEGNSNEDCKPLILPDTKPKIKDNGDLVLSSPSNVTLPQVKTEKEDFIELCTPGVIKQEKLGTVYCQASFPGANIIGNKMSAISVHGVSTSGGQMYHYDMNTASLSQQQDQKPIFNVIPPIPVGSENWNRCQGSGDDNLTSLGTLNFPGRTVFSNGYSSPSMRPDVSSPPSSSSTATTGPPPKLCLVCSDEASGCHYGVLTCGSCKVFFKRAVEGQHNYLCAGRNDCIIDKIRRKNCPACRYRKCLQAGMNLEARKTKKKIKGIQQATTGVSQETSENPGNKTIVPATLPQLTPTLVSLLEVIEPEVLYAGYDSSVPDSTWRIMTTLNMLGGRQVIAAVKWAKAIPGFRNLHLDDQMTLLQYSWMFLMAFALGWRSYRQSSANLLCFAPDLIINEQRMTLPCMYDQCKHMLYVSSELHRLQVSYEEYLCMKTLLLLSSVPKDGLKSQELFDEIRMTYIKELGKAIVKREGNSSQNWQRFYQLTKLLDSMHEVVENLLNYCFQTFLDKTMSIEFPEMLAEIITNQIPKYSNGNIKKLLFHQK
The target is the same in assay [6]. Put plainly: GR-EFC Redistribution (AID 451; calls by dose curve; also: potency is read from the fitted curve at half-maximal effect). Particulars: CHO-K1 GR-EFC translocation, beta-gal luminescence, 2 h. A digest of the protocol:
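CHO-K1 cells stably expressing nuclear-localized β-gal enzyme acceptor and GR fused C-terminally to the enzyme donor fragment; ligand-driven nuclear translocation restores β-gal by complementation. Compounds titrated up to 46 uM final, 2 h at 37 °C; luminescence read.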

Assay [7] concerns the target Mitogen-activated protein kinase 10 (Mus musculus) (UniProt Q61831). The experiment in a line: JNK3 AlphaScreen Assay (AID 530).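 Also: kinase came from lysate of stimulated human HepG2 cells; % is scaled to controls: 0 for no effect and ±100 for the full control effect.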 Conditions: JNK3 lysate, c-Jun phosphorylation; series mostly up to 11.4 µM. A digest of the protocol: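 Biotinylated GST-cJun(1-79) served as substrate for JNK3 in HepG2 lysates stimulated with IL-1beta and TNF-alpha. ATP was 10 uM final, pH 7.6. Ser73 phosphorylation was quantified by AlphaScreen (680 nm excitation).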

Assay [8] has as its target 3',5'-cyclic-AMP phosphodiesterase 4B (Homo sapiens) (UniProt Q07343). Put plainly: qHTS Assay for Inhibitors of PDE-IV (AID 607; active = well fitted activation curve with a large enough effect in the main read-out, with a control signal flat, not every such curve was filed as active; also: % of control where 0% means no effect). Conditions: HEK293 ACTOne CNG channel cells, membrane potential fluorescence; series mostly up to 22.9 µM. Put shortly:
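The readout is membrane depolarisation from a cAMP-sensing CNG channel, detected with a potential dye at ex 535/em 590. Cells were HEK293-derived (endogenous PDE-IV) at 1000 cells/well, titrated up to 22.9 uM final.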
A general note: qHTS replaces the single test concentration by a dilution series.

The nature of assay [9]: qHTS Assay for Identification of Small Molecule Agonists for Hypoxia Response Element Signaling Pathway (AID 914; active = well fitted activation curve with a large enough effect in the signal ratio, with a control signal flat, not every such curve was filed as active; the % refers to the signal ratio; also: % of control where 0% means no effect). Particulars: ME-180 (cervical carcinoma) HRE-bla reporter, beta-lactamase ratio, CoCl2, 17 h; activation: active compounds read high. A digest of the protocol:
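AC50 values come from titration-series %Activity, taken as the 460/530nm ratio of CCF4 fluorescence (excitation 405nm). CellSensor HRE-bla ME-180 cells were treated 17 hours at 37 C with compound plus an EC50 level of CoCl2.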

The target of assay [10] is Cytochrome P450 2C9 (Homo sapiens) (UniProt P11712). Put plainly: qHTS Assay for Inhibitors and Substrates of Cytochrome P450 2C9 (AID 883; active = well fitted curve in the direction sought with a large enough effect; an effect the other way counts as inactive or inconclusive; also: nearly all actives have a fitted effect of over 60% in size; also: potency is read from the fitted curve at half-maximal effect). Conditions: recombinant CYP2C9, luciferin-H luminescence, 60 min; series mostly up to 11.4 µM. A digest of the protocol: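 CYP2C9 deoxyluciferin hydroxylation, 37C, 60 min with NADPH regeneration; 10nM enzyme, 100uM Luciferin-H (KM). Glo detection reagent stopped reaction; luminescence normalized to sulphaphenazole (57uM) full inhibition.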
Sequence of Cytochrome P450 2C9 (Homo sapiens) (P11712 whole entry, looked up): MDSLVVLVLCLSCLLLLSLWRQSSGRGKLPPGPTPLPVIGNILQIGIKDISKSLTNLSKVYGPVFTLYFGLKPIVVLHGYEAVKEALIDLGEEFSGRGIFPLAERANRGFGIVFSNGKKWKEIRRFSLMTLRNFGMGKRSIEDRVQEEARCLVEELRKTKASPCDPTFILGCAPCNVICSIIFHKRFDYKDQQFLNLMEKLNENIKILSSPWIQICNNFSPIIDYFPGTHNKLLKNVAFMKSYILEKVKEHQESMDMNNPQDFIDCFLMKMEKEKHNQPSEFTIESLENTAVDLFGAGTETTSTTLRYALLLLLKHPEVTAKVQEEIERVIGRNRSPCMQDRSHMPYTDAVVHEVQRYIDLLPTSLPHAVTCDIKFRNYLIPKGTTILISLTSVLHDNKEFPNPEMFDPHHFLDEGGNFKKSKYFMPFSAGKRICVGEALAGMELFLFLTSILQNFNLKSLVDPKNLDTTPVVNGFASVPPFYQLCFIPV

Assay [11] addresses Cytochrome P450 3A4 (Homo sapiens) (UniProt P08684). The experiment in a line: qHTS Assay for Inhibitors and Substrates of Cytochrome P450 3A4 (AID 884; active = well fitted curve in the direction sought with a large enough effect; an effect the other way counts as inactive or inconclusive; also: nearly all actives have a fitted effect of over 50% in size; also: potency is read from the fitted curve at half-maximal effect). Particulars: recombinant CYP3A4, Luciferin-PPXE luminescence; series mostly up to 57.1 µM. A digest of the protocol: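 Luminescent readout of luciferin produced by CYP3A4 (20 nM) dealkylation of Luciferin-PPXE, 25 uM (its KM). NADPH-driven reaction ran 60 min at RT after 10 min compound preincubation; data scaled to 57 uM ketoconazole as 100% inhibition.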

For assay [12] the target is unchanged. Put plainly: qHTS Assay for Activators of Cytochrome P450 3A4 (AID 885; active = well fitted curve in the direction sought with a large enough effect; an effect the other way counts as inactive or inconclusive; also: nearly all actives have a fitted effect of over 65% in size; also: potency is read from the fitted curve at half-maximal effect). Conditions: recombinant CYP3A4, Luciferin-PPXE luminescence, 60 min; series mostly up to 11.4 µM. Put shortly:
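Activators are scored by enhanced luminescence from CYP3A4 conversion of luciferin-PPXE (25uM, equal to KM) to luciferin, after 60 min at RT with an NADPH-regenerating system.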

For assay [13], the target named is Cytochrome P450 2C19 (Homo sapiens) (UniProt P33261). Put plainly: qHTS Assay for Inhibitors and Substrates of Cytochrome P450 2C19 (AID 899; active = well fitted curve in the direction sought with a large enough effect; an effect the other way counts as inactive or inconclusive; also: potency is read from the fitted curve at half-maximal effect; nearly all actives have a fitted effect of over 60% in size). Particulars: recombinant CYP2C19, luciferin-H EGE luminescence; series mostly up to 11.4 µM. A digest of the protocol:
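In 50mM KPO4, the reaction held 5nM enzyme and KM-level (10uM) Luciferin-H EGE; it ran 60 min at 37C after NADPH regeneration and a 10 min compound preincubation. Luminescence values were scaled to 57uM ketoconazole as complete inhibition.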

Sequence of Cytochrome P450 3A4 (Homo sapiens) (P08684 whole entry, looked up): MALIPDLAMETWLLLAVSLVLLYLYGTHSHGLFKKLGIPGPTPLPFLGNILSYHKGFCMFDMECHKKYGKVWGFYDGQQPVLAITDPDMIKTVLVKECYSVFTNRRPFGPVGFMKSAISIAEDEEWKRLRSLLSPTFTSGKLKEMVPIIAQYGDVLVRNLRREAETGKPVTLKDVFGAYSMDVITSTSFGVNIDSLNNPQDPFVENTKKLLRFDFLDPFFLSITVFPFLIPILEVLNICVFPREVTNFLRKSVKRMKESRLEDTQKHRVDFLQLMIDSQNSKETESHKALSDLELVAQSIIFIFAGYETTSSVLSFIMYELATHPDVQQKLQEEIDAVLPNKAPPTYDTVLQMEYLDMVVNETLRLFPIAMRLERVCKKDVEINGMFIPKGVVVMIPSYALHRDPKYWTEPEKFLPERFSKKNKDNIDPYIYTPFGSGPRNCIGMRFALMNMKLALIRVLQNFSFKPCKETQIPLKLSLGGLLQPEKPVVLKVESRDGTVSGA
Sequence of Lysosomal acid glucosylceramidase (Homo sapiens) (P04062 whole entry, looked up): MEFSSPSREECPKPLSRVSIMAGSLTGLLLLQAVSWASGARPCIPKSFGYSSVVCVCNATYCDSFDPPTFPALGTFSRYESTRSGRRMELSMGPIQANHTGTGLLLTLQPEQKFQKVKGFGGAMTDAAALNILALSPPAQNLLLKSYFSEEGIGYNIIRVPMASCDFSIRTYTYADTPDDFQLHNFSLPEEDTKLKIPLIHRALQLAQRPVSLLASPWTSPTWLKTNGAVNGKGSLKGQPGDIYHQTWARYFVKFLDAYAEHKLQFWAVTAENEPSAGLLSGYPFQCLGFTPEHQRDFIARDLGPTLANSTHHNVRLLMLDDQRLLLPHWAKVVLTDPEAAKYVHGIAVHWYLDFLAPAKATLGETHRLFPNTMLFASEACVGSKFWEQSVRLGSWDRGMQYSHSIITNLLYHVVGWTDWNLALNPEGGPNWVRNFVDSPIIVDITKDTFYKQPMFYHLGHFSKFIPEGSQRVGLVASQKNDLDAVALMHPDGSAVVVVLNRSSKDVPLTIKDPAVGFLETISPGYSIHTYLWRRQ
Sequence of 3',5'-cyclic-AMP phosphodiesterase 4B (Homo sapiens) (Q07343 whole entry, looked up): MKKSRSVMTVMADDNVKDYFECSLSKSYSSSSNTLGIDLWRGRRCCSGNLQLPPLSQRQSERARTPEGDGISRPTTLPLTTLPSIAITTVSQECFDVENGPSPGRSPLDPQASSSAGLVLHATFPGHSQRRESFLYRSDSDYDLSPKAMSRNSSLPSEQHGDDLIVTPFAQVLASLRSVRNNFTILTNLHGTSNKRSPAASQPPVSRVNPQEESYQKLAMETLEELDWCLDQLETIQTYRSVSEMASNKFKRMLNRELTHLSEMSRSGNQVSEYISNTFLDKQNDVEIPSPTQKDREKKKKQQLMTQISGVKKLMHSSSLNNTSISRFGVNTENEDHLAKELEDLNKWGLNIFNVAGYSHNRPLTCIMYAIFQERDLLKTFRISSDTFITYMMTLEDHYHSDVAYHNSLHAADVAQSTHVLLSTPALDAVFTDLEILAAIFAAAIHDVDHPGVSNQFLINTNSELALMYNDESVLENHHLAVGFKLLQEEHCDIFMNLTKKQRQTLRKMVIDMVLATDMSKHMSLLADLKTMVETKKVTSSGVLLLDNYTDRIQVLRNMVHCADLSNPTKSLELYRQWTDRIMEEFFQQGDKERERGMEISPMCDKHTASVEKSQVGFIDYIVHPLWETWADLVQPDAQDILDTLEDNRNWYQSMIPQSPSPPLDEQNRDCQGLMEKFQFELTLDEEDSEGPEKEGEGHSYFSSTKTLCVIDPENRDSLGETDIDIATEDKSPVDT
Sequence of Cytochrome P450 2C19 (Homo sapiens) (P33261 whole entry, looked up): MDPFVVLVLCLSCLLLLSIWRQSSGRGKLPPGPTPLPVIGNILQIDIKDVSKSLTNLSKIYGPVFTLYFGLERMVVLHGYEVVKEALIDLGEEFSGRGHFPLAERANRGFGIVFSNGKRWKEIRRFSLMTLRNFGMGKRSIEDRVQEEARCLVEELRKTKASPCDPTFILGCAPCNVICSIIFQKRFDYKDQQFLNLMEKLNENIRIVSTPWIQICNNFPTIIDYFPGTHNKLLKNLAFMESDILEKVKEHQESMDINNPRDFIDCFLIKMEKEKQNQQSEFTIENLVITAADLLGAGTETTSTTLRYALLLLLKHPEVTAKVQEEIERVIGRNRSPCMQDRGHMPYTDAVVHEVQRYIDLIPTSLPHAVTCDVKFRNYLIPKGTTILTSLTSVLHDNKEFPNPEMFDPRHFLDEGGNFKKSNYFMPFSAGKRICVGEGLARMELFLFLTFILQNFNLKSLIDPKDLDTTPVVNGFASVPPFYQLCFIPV

Regarding `c1ccc(-c2cnc(-c3ccc(-c4ncc(-c5ccccc5)o4)cc3)o2)cc1`, the Potency in [1] is above 11.4 µM; in [5], above 46 µM; in [6], above 9.22 µM. The activity change, negative = inhibition in assay [2] is -0.667%; in assay [3] it was 14.2%. Moreover, the activity, negative = inhibition in [4] is -0.742%. In addition, the Potency result in [7] and in assay [8] was “inactive” each time. In addition, in assay [9], the activation was 15%.

`O=C(C[C@@H](C(=O)O)N1CCOCC1)c1ccccc1`: the values for the Potency in assay [1], in assay [5] and in assay [6] were above 11.4 µM, above 46 µM and above 9.22 µM, respectively. Besides, the activity change, negative = inhibition in assay [2] is 8.49%; in assay [3] it was -28.5%. Besides, in assay [4], the activity, negative = inhibition was -2.89%. Moreover, the Potency result in assay [7] and in assay [8] was “inactive” in each case. In addition, the activation in assay [9] is 16%.

In the case of `NCCC1([N+](=O)[O-])CCNCC1`, the Potency in assay [1] was above 11.4 µM; in [5], above 46 µM; in [6] it was above 9.22 µM. The activity change, negative = inhibition in [2] is 2%; in assay [3], 12.9%. In addition, the activity, negative = inhibition in assay [4] is -18.7%. In addition, the Potency entry in assay [7] and in assay [8] was “inactive” each time. In assay [9], the activation was 13.3%.

`O=C(O)[C@@H](Br)[C@@H](Br)c1ccccc1[N+](=O)[O-]`: the Potency in assay [1] was above 11.4 µM; in assay [5] it was above 46 µM; in [6], above 9.22 µM. The activity change, negative = inhibition in [2] is 3.89%; in [3], 10.2%. Also, the activity, negative = inhibition in [4] was -0.793%. In addition, the Potency result in assay [7] and in [8] was “inactive” in each case. In addition, the activation in [9] was 6.66%.

`CC(C)(CO)N1CCN(C(=S)Nc2ccccc2)CC1`: the Potency in assay [1] is above 11.4 µM; in assay [5], above 46 µM; in assay [6] it was above 9.22 µM. The activity change, negative = inhibition was 7.77% in assay [2] and 17.5% in assay [3]. The activity, negative = inhibition in [4] was -2.59%. Besides, the Potency entry in assay [7] and in assay [8] was “inactive” each time. For the same molecule, the activation in [9] is 10%.

Turning to `CC(C)CNc1nc2ncnc(N)c2[nH]1`, the Potency is above 11.4 µM in assay [1], above 46 µM in [5] and above 9.22 µM in [6]. For the same molecule, the activity change, negative = inhibition is 5.51% in assay [2] and 1.95% in assay [3]. In [4], the activity, negative = inhibition was -10.8%. For the same molecule, the Potency entry in assay [7] and in [8] was “inactive” in each case. Moreover, in assay [9], the activation was 10.3%.

With `Cn1c(=O)c2[nH]c(CCNC(=O)c3ccccc3)nc2n(C)c1=O`, the Potency in assay [1] was above 11.4 µM; in assay [5], above 46 µM; in assay [6], above 9.22 µM. Moreover, the activity change, negative = inhibition in [2] was 5.92%; in [3], 10.4%. The activity, negative = inhibition in [4] is 3.06%. For the same molecule, the Potency entry in [7] and in [8] was “inactive” throughout. The activation in assay [9] was 8.28%.

Regarding `O=C1Nc2ccccc2[C@]1(O)Cc1ccccn1`, the results for the Potency in assay [1], in [5] and in assay [6] were above 11.4 µM, above 46 µM and 0.26 µM (active), respectively. Also, the activity change, negative = inhibition in assay [2] was 1.94%; in assay [3], 2.79%. In [4], the activity, negative = inhibition was 12.1%. In addition, the Potency entry in assay [7] and in [8] was “inactive” each time. Further, the activation in assay [9] is -8.99%.

In the case of `O=S(=O)(O)c1cc(S(=O)(=O)O)c2c(N=Nc3cccc4ccccc34)c(O)ccc2c1`, the Potency entry in [10] was “inactive”. For the same molecule, the activity change, negative = inhibition in assay [11] was -5.78% [at 11.4 µM].

In the case of `CN(C)CN1CSC(=S)N(CN(C)C)C1`, in assay [10], the Potency is 3.16 µM (active).

In the case of `COc1ccc([C@@H](C)c2cc3c(cc2O)OCO3)cc1`, the Potency in assay [11] was 2.51 µM (active).

As to `O=S(=O)(O)c1ccc(-c2nnc(-c3ccccn3)nc2-c2ccc(S(=O)(=O)O)o2)o1`, in assay [9], the activation was 8.26%.

As to `O=S(=O)(O)c1cc(O)c2c(O)c(N=Nc3cccc4ccccc34)c(S(=O)(=O)O)cc2c1`, in [9], the activation was -26.6%.

On to `C[C@H]1CCCC=CC2C[C@H](OC(=O)CN(C)C)C[C@@H]2[C@@H](O)/C=C\C(=O)O1` (some centres not stated), for which the Potency in assay [1] was above 11.4 µM; in assay [5], above 46 µM; in assay [6] it was above 9.22 µM; in [12], 3.98 µM (active). Further, the activity change, negative = inhibition was -7.78% in assay [2] and 29.7% in [3]. Besides, the Potency result in assay [7], in assay [8] and in assay [10] was “inactive” in each case.

Regarding `O=C1C2=C(Nc3cc([N+](=O)[O-])ccc3N2)O[C@@H]1c1ccc([C@H]2OC3=C(Nc4ccc([N+](=O)[O-])cc4N3)C2=O)cc1`, the Potency was above 11.4 µM in assay [1], above 46 µM in [5] and above 9.22 µM in assay [6]. Besides, the activity change, negative = inhibition in assay [2] was -12.2%; in assay [3] it was 4.88%. The Potency entry in assay [7], in [8] and in assay [12] was “inactive” throughout.

Turning to `O=C(O)c1oc(C(=O)O)c(C(=O)O)c1C(=O)O`, the Potency is above 11.4 µM in assay [1], above 46 µM in [5] and above 9.22 µM in assay [6]. Also, the activity change, negative = inhibition was 10.9% in [2] and 7.7% in [3]. Besides, the Potency entry in [7] and in [8] was “inactive” throughout.

For the molecule `O=[N+]([O-])c1ccc(CS(=O)Cc2ccccc2)cc1` (configuration not stated), the Potency in assay [1] was above 11.4 µM; in assay [5], above 46 µM; in assay [6] it was above 9.22 µM; in assay [13], 1.26 µM (active). Also, the figures for the activity change, negative = inhibition in assay [2] and in assay [3] were -8.79% and -22%, respectively. Moreover, the Potency result in assay [7] and in assay [8] was “inactive” throughout.

As to `Nc1ccc(N(S(=O)(=O)c2ccccc2)S(=O)(=O)c2ccccc2)c(Cl)c1`, the Potency was above 11.4 µM in assay [1]; above 46 µM in [5]; above 9.22 µM in [6]; 3.16 µM (active) in [10]; 0.0316 µM (active) in [11]; 0.158 µM (active) in assay [13]. For the same molecule, the activity change, negative = inhibition is -27.7% in assay [2] and -14.8% in assay [3]. In addition, the Potency entry in [7] and in assay [12] was “inactive” throughout.

As to `CC(CCc1nc2ccccc2s1)(c1ccc(O)cc1)c1ccc(O)cc1`, the Potency in assay [1] was above 11.4 µM; in assay [5], above 46 µM; in [6] it was above 9.22 µM. Further, the activity change, negative = inhibition in assay [2] was 7.74%; in assay [3], 1.62%. Further, the Potency result in assay [7] and in [8] was “inactive” each time.
